Screens as filed in PubChem.
hDAT+cocaine: human DAT dopamine uptake with cocaine, either direction. AID 449768. Q01959. B-score at 10 µM. 1.3% of 110,000 active. LLC-PK1 hDAT cells, [14C]-dopamine uptake with cocaine IC80; actives deviate in either direction;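 active = Z score or B-score, a plate-position-corrected score, falls beyond the plate's 99.7% confidence bounds, in either direction; inactive = both scores lie inside the 99.7% bounds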
MT1-MMP txn act: MT1-MMP promoter transcription activation. HT1080 MT1-MMP promoter luciferase reporter, luminescence, overnight; stronger effect = higher value. activation factor at 10 µM. 0.16% of 86,000 active. AID 750;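 active = activation factor of at least 2 for MT1-MMP transcription at 10 µM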
ERb coact inh: blocks coactivator binding to human estrogen receptor beta; TR-FRET ER-beta LBD / SRC1-Cy5 peptide binding; receptor agonist-loaded with 1 µM estradiol; inhibition, % at 25.6 µM; 1.3% of 86,000 active; Q92731;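 active = compounds whose percent inhibition of the receptor-coactivator binding signal exceeds about 50% in the single-dose screen, limit read from the data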
ERa coact pot: ER-alpha (human) coactivator binding potentiation; P03372; TR-FRET ERalpha-LBD/SRC-Cy5 coactivator binding, 2 h; 100 = basal binding, no effect; coactivator binding (% of control), % at 25.6 µM; 1.3% of 86,000 active; in the data active = activity above about 200%;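 also: binding measured in presence of low estradiol as agonist stimulus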
Target sequence (P03372 whole entry, looked up, the tested form may be a part): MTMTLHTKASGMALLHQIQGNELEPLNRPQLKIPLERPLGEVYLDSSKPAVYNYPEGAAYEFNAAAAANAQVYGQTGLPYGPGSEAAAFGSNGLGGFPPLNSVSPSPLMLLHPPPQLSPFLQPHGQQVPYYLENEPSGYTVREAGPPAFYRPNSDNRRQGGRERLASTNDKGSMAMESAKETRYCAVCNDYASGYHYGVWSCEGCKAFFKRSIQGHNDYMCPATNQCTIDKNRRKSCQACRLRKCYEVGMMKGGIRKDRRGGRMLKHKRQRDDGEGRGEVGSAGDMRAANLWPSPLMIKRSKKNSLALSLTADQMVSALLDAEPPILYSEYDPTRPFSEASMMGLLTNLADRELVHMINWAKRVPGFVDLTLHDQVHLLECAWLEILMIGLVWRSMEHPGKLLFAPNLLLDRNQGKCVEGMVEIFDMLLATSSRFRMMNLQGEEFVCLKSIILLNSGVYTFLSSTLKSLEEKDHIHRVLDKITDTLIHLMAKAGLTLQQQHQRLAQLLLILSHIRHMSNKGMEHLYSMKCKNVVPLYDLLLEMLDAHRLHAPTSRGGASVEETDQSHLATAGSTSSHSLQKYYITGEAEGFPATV
ERa SRC1 inh: blocks coactivator binding to human estrogen receptor alpha | 1.7% of 86,000 active | inhibition, % at 25.6 µM | AID 629 | TR-FRET ER-alpha LBD / SRC-1 peptide, estradiol-bound; in the data active = inhibition above about 50%
A number is an active result; 0 = inactive; - = no result given; [ ] = another dose, or the depositor's remark. Hits are enriched below; roughly 3.8% of the tested compounds scored in any of these assays.

SMILES	hDAT+cocaine	MT1-MMP txn act	ERb coact inh	ERa coact pot	ERa SRC1 inh
COc1ccc(C(=O)CSc2nnc(C3CCCCC3)n2N)c(OC)c1	0	0	0	0	68
CCOC(=O)C(=CN(CCc1ccccc1)CC(=O)OC)C(=O)OCC	0	0	-	-	-
O=C(Nc1ccc(C2CCCCC2)cc1)C1CCN(c2ncccn2)CC1	0	0	0	234[fluorescence artefact?]	55
O=C(OCC(=O)N1CCN(C(=O)c2ccco2)CC1)c1cn(-c2ccccc2)nc1-c1ccccc1	4.4	0	0	0	0
Cc1ccc(-c2nn3c(C)nnc3s2)cc1NC(=O)c1ccc(-c2ccc(Cl)cc2Cl)o1	0	0	0	0	67[fluorescence artefact?]
O=c1c2[nH]c3ccccc3c2ncn1CCC1=CCCCC1	0	0	0	307.6[fluorescence artefact?]	0
O=C(c1ccco1)[C@@H]1[C@@H]2C(=O)N(c3ccc(F)cc3)C(=O)[C@@H]2C2c3ccccc3C=CN21 (stereo partly drawn)	0	0	0	0	55[fluorescence artefact?]
CCCCOc1ccc(Cl)cc1Nc1nc(NCCO)nc(N2CCCC2)n1	0	-	-	-	-
CCOC(=O)c1cc(OC(=O)c2ccccc2OC)n(-c2ccccc2)n1	0	0	0	0	74.3[fluorescence artefact?]
COc1ccccc1N1CCN(C(=O)c2ccc3nc(-c4ccco4)c(-c4ccco4)nc3c2)CC1	0	0	66	0	68[fluorescence artefact?]
CCOc1cc(CNc2ccc3c(c2)CCC3)ccc1OC	0	0	0	0	0
O=C1CC(c2ccc(F)c(Br)c2)C2=C(CCCC2=O)N1 (stereo not drawn)	0	2.3	0	0	0
COC(=O)c1c(NC(=O)CCCC(=O)O)sc2c1CCC2	0	2.1	0	0	0
O=C(NCCCn1ccnc1)c1cc(S(=O)(=O)N2CCOCC2)c(Cl)cc1Cl	0	0	0	0	0
CC1CCCN(Cc2c(O)ccc3c(=O)c(-c4nc5ccccc5s4)c(N)oc23)C1 (stereo not drawn)	2.5	-	-	-	-
CC(C)CCNC(=O)C1CCCN1C(=O)NC1CCCCC1 (stereo not drawn)	0	0	0	0	0
COc1ccc(OC)c(NC(=O)C(CCS(C)(=O)=O)NC(C)=O)c1 (stereo not drawn)	4.3	0	0	0	0
C=CCn1c(SCC(=O)Nc2ccc(C(=O)OC(C)C)cc2)nnc1-c1cccs1	0	0	0	825.2[fluorescence artefact?]	0
Cc1nc(C(N)=O)nc2ccccc12	0	-	-	-	-
O=C(Cc1ccccc1F)Nc1nc(-c2cccs2)cs1	3.35	0	0	0	0
CCOC(=O)c1c2c(n(C)c1COC)C(=O)C(=O)c1ccc(Br)cc1-2	0	0	0	0	85
O=C(CSc1cn(Cc2ccccc2)c2ccccc12)NCc1ccc(F)cc1	0	-	-	-	-
COc1cccc2oc(-c3ccco3)cc(=O)c12	0	-	-	-	-
COc1ccc(OCC(O)COc2ccc(C(=O)O)cc2)cc1 (stereo not drawn)	2.7	0	0	0	0
Cn1nc(CC(=O)Nc2ccc(N3CCN(C(=O)OC(C)(C)C)CC3)cc2)c2ccccc2c1=O	-	0	0	0	72[fluorescence artefact?]
SMILES	hDAT+cocaine	MT1-MMP txn act	ERb coact inh	ERa coact pot	ERa SRC1 inh
CC(C)c1cccc2nc3c(c(C(C)(C)C)c12)Cn1c-3cccc1=O	-	0	-	-	-
O=C1CCC2(C(=O)O)Sc3ccccc3N12 (stereo not drawn)	0	-	-	-	-
C=CCn1c(=O)[nH]c2cc(C(=O)N3CCN(c4ccc(C(C)=O)cc4)CC3)ccc2c1=O	-	-	0	0	68
OCCNc1nc(Nc2cc(Cl)ccc2OC2CCCC2)nc(N2CCCC2)n1	0	-	-	-	-
Cc1nn(CCC#N)c(NC(=O)c2ccc(Cl)cc2Cl)c1P(=O)(Nc1ccc([N+](=O)[O-])cc1)N1CCOCC1 (stereo not drawn)	-6.5	0	0	0	0
Nn1c(SCC(=O)Nc2cccc(F)c2)nnc1C1CCCCC1	0	0	0	0	0
Cc1ccc(-n2nc3ccc(NC(=O)c4ccc5c(c4)OCO5)cc3n2)cc1	0	0	66[fluorescence artefact?]	0	88[fluorescence artefact?]
CC(C)(C)C(=O)c1sc(Nc2ccccc2)nc1N	1.3	0	0	0	0
Cc1cc(C)n2nc(SCc3cc(=O)oc4cc(O)ccc34)nc2n1	0	0	61.7[fluorescence artefact?]	0	57.9
COC(=O)[C@@]1(Cc2ccc(F)cc2)[C@H]2c3cc(C(=O)N4CCCC4)n(CCc4c[nH]c5ccccc45)c3C[C@H]2CN1C(=O)c1ccccc1	-	0	-	-	-
COc1ccc(Cn2nnnc2C(c2ccc(N(C)C)cc2)N2CCC(C)CC2)cc1 (stereo not drawn)	2	0	0	0	0
CCN(CC)c1ccc(C=Nc2ccc(N(C)C)cc2)c(O)c1	0	0	0	0	0
COc1cc(C(=O)OC2CC3CCC2(C)C3(C)C)ccc1OC(C)=O (stereo not drawn)	0	-	-	-	-
CCc1ccc(Nc2nc(N)nc(CSc3nnnn3-c3ccccc3)n2)cc1	0	0	0	312	0
CCCCn1c2nc3ccccc3nc2c2c(=N)oc(C)nc21	-	-	0	314[fluorescence artefact?]	0
Cc1cccc(-n2c(SCc3cc(=O)n4ccsc4n3)nc3ccccc32)c1	-	0	0	0	60.1
CCN1CCN(c2ncnc3c2oc2nc(C(C)C)c4c(c23)CCC4)CC1	-	0	0	0	0
CCCn1c(=N)c(C(=O)NCc2ccc3c(c2)OCO3)cc2c(=O)n3cccc(C)c3nc21	0	0	53[fluorescence artefact?]	0	79[fluorescence artefact?]
Cc1cc(CNC(=O)C2(C(F)(F)F)C/C(=C\Cc3ccccc3)CCCO2)nn1C (stereo not drawn)	0	-	-	-	-
CCCNC(=O)C1(CC2CC(c3ccccc3)=NO2)CCN(C(=O)c2cc(OCC)c(OCC)c(OCC)c2)CC1 (stereo not drawn)	0	-	-	-	-
COC(=O)CN(c1cccc(F)c1)S(C)(=O)=O	0	-	-	-	-
CCOCC(=O)Nc1nc2ccc(OCC)cc2s1	0	-	0	0	0
CCOc1ccc(N(CC(=O)N2CCc3ccccc32)S(=O)(=O)c2c(C)noc2C)cc1	0	0	0	0	0
COc1cccc(C2CC(c3ccc(F)cc3)Nc3nc(N)nn32)c1 (stereo not drawn)	0	0	0	308	0
COC(=O)c1ccc(C(NC(=O)OCc2ccccc2)/C(F)=C/[C@@H](C)C(=O)NCc2ccc(OC)c(OC)c2)cc1 (stereo partly drawn)	0	0	-	-	-
SMILES	hDAT+cocaine	MT1-MMP txn act	ERb coact inh	ERa coact pot	ERa SRC1 inh
O=C(O)Cn1cnc2scc(-c3cccs3)c2c1=O	0	0	58	0	0
O=C(CCN1C(=O)c2ccccc2C1=O)Nc1ccc(F)cc1	0	0	0	0	85.2[fluorescence artefact?]
O=C(COC(=O)C1CCCN1C(=O)c1cccs1)Nc1ccc2c(c1)OCO2 (stereo not drawn)	0	0	0	0	52[fluorescence artefact?]
O=C(NCCN1CCOCC1)C1(C(F)(F)F)C/C(=C\Cc2ccccc2)CCCO1 (stereo not drawn)	0	-	-	-	-
CCn1c(=S)sc2c(=O)n(-c3ccccc3)c(SC)nc21	0	0	0	0	0
COCCOC(=O)c1c(C)oc2ccc(NS(=O)(=O)c3ccc(C(=O)O)cc3)cc12	0	0	54[fluorescence artefact?]	0	0
O=C(O)/C=C/c1ccc(Cn2ccnc2)cc1	0	-	-	-	-
COc1cc2c(cc1OC)C(c1ccc(-c3ccccc3Cl)o1)=NCC2	0	0	0	0	0
CC(C)=CCc1cc2c(=O)c3c(O)c4c(cc3oc2c(O)c1O)OC(C)C4(C)C (stereo not drawn)	0	-	-	-	-
CCC(=O)Nc1cccc(NC(C)=O)c1	-	0	78	0	84[fluorescence artefact?]
